# From PubChem BioAssay AID731 (The Scripps Research Institute Molecular Screening Center, 2007)
# In all, about 200,000 compounds went through this assay and about 520 (0.26%) were called active. This excerpt belongs to a sample that is enriched for actives. A number with no mark means an inactive call. Cut-off read from the data, not from the text of the source: active = activation above about 23%; inactive = the rest.
# Target: Peroxisome proliferator-activated receptor gamma (Homo sapiens) (UniProt P37231)
# Test: enhancers of SRC-3 binding to PPARgamma – biochemical, primary screen (AID 731);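 note: 0% = DMSO and 100% = reference agonist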
# Conditions: biochemical PPARgamma/SRC-3 coactivator recruitment assay; at 8 µM; active compounds read high
# Sequence of Peroxisome proliferator-activated receptor gamma (Homo sapiens) (P37231 whole entry, looked up): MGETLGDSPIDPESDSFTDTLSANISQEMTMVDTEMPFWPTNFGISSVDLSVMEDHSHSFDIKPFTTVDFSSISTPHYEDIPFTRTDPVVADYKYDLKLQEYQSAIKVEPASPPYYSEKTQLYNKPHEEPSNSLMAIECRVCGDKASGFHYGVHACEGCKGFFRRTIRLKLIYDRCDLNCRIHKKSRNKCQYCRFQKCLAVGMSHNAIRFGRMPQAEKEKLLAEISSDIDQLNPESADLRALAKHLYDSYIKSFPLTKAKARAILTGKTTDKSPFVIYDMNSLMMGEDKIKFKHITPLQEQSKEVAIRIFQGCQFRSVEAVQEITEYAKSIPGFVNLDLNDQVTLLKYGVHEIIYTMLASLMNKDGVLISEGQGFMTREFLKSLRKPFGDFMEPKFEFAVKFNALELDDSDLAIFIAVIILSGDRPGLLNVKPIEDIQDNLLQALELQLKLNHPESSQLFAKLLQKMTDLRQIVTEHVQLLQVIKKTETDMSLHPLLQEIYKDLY
row,Compound,activation
1,CSC1=NP(=S)(SC)N(C)c2nc3n(c21)CCC3 (stereo not given),102% (active)
2,CCNc1nc2[nH]c(=O)c3c(c2s1)OC(N)=C(C#N)C3c1cccs1 (stereo not given),-2.75%
3,CCCCCCN=C(CC)c1c(O)n(CCCC)c(=O)[nH]c1=O,-4.72%
4,CCN(CC)c1ccc([N+](=O)[O-])c2cccnc12,4.74%
5,CC[N+](CC)(CC)CCCCCCCCCC[N+](CC)(CC)CC,-1.93%
